# Inconclusive results are not listed. Unmarked numbers belong to inactive results. Activity calls are given as the source filed them. Calls come from the whole dose curve; as a rule, active = well fitted inhibition curve with a large enough effect; inconclusive = small, poorly fitted or top-dose-only effect; inactive = no such curve, though single readings can be large or run the other way.
# Test: Primary fluorescence-based thiol-reactive (MSTI) qHTS assay for identification of artifact compounds. (AID 1845221); note: nearly all actives have a fitted effect of over 65% in size;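 for activity change, negative = thiol reactive: thiol-reactive compounds lower the probe fluorescence signal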
# Settings: MSTI thiol-reactivity probe, 1 h; series mostly up to 53.8 µM; activity change, negative = thiol reactive: at the top concentration
# How it was run: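 One-hour, room-temperature, dark incubation of compound with 4 uM MSTI in PBS (pH 7.4, 2% DMSO) precedes a fluorescence read at 525 nm excitation, 598 nm emission; Hill-equation fitting yields concentration-response values.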
# Potency is the fitted concentration of half-maximal effect.
Compound,Potency,"activity change, negative = thiol reactive"
CC[C@H](C)/C=C(C)/C=C/C(=O)Cc1cc(O)c(C)c(O)c1C=O,14.7 µM (active),
CC(=O)N[C@H]1[C@H](O[C@H]2CC[C@@]3(C)C(CC[C@]4(C)C3CC=C3C5CC(C)(C)CC[C@]5(C(=O)O)[C@H](O[C@@H]5O[C@H](CO)[C@@H](O)[C@H](O)[C@H]5O)C[C@]34C)C2(C)C)O[C@H](CO[C@@H]2OC[C@H](O)[C@H](O)[C@H]2O[C@@H]2OC[C@@H](O)[C@H](O)[C@H]2O)[C@@H](O)[C@@H]1O (stereo partly drawn),,-21.6% [at 11.5 µM]
CCC(=O)NS(=O)(=O)c1ccc(-c2c(-c3ccccc3)noc2C)cc1,,-6.77%
C/C1=C\C[C@H](O[C@@H]2O[C@H](CO)[C@@H](O)[C@H](O)[C@H]2O)/C(C)=C/[C@H]2OC(=O)[C@H](C)[C@@H]2CC1,7.33 µM (active),
C=C1CCC2C(C)(COC3OC(COC(=O)CC(=O)O)C(O)C(O)C3O)CCCC2(C)C1CCC1=CCOC1=O (stereo not drawn),,27.9% [at 25.6 µM]
CC(C)C(=O)O[C@@H]1[C@@H](O)[C@@H](O[C@H]2O[C@H](CO)[C@@H](O)[C@H](O)[C@H]2O)O[C@H](CO)[C@H]1O,,-8.74% [at 25.6 µM]
COC1CC(=O)C23C(=O)NC(CC(C)C)C2C(C)C(C)=CC3/C=C(\C)CCC1O (stereo not drawn),,13.8% [at 25.6 µM]
COc1cc(O[C@@H]2O[C@H](CO)[C@@H](O)[C@H](O)[C@H]2O)c(CCC(=O)OC[C@H]2O[C@@H](Oc3cc(OC)c(C4OC(=O)C(C)(O)C4O)cc3CCC(=O)O)[C@H](O)[C@@H](O)[C@@H]2O)cc1C1OC(=O)C(C)(O)C1O (stereo partly drawn),,56% [at 11.5 µM]

# — PubChem BioAssay (NCATS)
